# Screens (PubChem BioAssay)
# Only some compounds are listed: those with a hit (about 2.4% of all), similar ones and a draw of the others.
# Cruzain inh noDet: inhibitors of Trypanosoma cruzi cruzain without detergent | P25779 | purified cruzain, Z-FR-AMC fluorescence, no detergent | Potency, µM, most hits filed as inhibitors | actives 2.3% (n = 200,000); note: nearly all actives have a fitted effect of over 40% in size
#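 Detergent-free condition (0.00005% Triton X-100) in acetate buffer pH 5.5 with DTT. 1.5 nM enzyme and compound were pre-mixed 15 min, then 2 uM Z-FR-AMC substrate added; reaction progress from fluorescence change between first and third reads (60 s).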
# Cruzain Triton: blocks cruzain activity in presence of Triton detergent. P25779. purified cruzain, Z-FR-AMC fluorescence, 0.01% Triton. Potency, µM, usual class: inhibitors. actives 0.43% (n = 200,000). AID 1478; note: nearly all actives have a fitted effect of over 40% in size
#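 Cruzain (1.5 nM) preincubated 15 min at RT with compound in 100 mM sodium acetate pH 5.5, 5 mM DTT, 0.01% Triton X-100. Reaction started with 2 uM Z-FR-AMC; AMC fluorescence (ex 360/em 450 nm) change over 60 s gave rate.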
# Papain counter: counter-screen for cruzain inhibitors: papain inhibition. shares compounds with Cruzain Triton. purified papain, Z-FR-AMC fluorescence cleavage. Potency, µM, usual class: inhibitors. actives 41% (n = 410). AID 2161; note: nearly all actives have a fitted effect of over 35% in size
# Target sequence (P00784 whole entry, looked up): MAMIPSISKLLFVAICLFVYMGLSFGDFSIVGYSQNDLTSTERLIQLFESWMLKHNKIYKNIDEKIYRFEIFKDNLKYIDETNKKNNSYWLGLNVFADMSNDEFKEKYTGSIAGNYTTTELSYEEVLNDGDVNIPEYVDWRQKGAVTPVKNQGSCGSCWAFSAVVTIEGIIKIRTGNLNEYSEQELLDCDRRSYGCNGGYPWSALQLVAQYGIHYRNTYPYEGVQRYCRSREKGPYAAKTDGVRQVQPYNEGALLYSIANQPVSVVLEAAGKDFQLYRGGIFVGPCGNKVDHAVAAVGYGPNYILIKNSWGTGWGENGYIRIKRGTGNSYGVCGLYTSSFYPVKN
# Numbers stand for hits; . = inactive; ? = inconclusive; / = not tested or not shown. Calls come from the whole dose curve; as a rule, active = well fitted curve in the direction sought with a large enough effect; inconclusive = small, poorly fitted or top-dose-only effect, or another doubt; inactive = no such curve, though single readings can be large; an effect the other way counts as inactive or inconclusive.
SMILES,Cruzain inh noDet,Cruzain Triton,Papain counter
CC(C)(C)CC(C)(C)c1ccc(O)c(C[N+](C)(C)[O-])c1,.,.,/
Cc1cccc(C)c1NC1=NC2(CCCCC2)N=C(N)N1,.,.,/
COc1ccc2cc(CN(CCc3ccccc3)Cc3nnnn3Cc3ccco3)c(=O)[nH]c2c1,.,.,/
CCOc1ccc(OCC)c(NS(=O)(=O)c2c(C(=O)N3CCC(C)CC3)c(C)n(C)c2C)c1,?,.,/
COc1ccc(NS(=O)(=O)c2cc(NC(=O)/C=C/c3ccccc3OC)ccc2N2CCCCC2)cc1,3.2µM,.,.
Clc1ccc(-c2nn3c(-c4cc(-c5ccccc5)n[nH]4)nnc3s2)cc1,/,/,.
CCCCNC(=O)c1ccc2nc(-c3cccs3)c(-c3cccs3)nc2c1,/,/,.
Cn1c(=O)c2c(nc(NCc3ccccc3)n2Cc2ccc(Cl)c(Cl)c2)n(C)c1=O,.,.,/
N#Cc1ccccc1Cn1c(=O)n(CCCC(=O)NCc2ccccc2Cl)c(=O)c2ccccc21,.,.,/
COc1ccc2[nH]c(=O)c(CN(Cc3nnnn3Cc3ccco3)C3CCCCC3)cc2c1,7.94µM,7.08µM,.
COc1ccc(/C=C2/N=C(SCC(=O)Nc3cc(C)on3)N(c3ccccc3)C2=O)cc1,.,.,/
CCn1c2ccc(F)cc2c2nnc(SCCN3CCCCC3)nc21,13µM,14µM,25µM
O=C(NCc1ccco1)c1ccc2nc3sc4c(c3c(=O)n2c1)CCCC4,.,10µM,25.1µM
CCCNC(=O)Cn1c(SCc2ccccc2C)nc2ccncc21,/,/,.
O=C(N/N=C/c1cn(-c2ccccc2)nc1-c1ccc(F)cc1)c1ccc2c(c1)OCO2,?,.,/
Cc1ccc(OCCn2c(CCNC(=O)C3CCCCC3)nc3ccccc32)cc1,.,1.26µM,.
COc1cccc(CNC(=O)c2cccc(N3CCCS3(=O)=O)c2)c1,.,.,/
COc1ccc(-c2nn3c(-c4cc(-c5ccccc5)n[nH]4)nnc3s2)cc1OC,/,/,.
Cc1ccc(S(=O)(=O)NC(=O)NCc2ccccc2)cc1,.,.,/
Nc1c(OCC(=O)O)ccc2cc(S(=O)(=O)O)ccc12,.,.,/
CCC(C(=O)NC1CCCCC1)n1c(SCc2ccccc2F)nc2ccncc21 (stereo not given),?,12.6µM,28.2µM
COC(=O)c1sc(-c2ccccc2)cc1NC(=O)Nc1ccc(F)cc1,?,.,/
CCN1CCCC1CNc1ncnc2c1[nH]c1ccc(Cl)cc12 (stereo not given),16µM,25µM,.
Cc1ccc(N(C)C(=O)Cn2nc(Cc3ccncc3)c3ccccc3c2=O)cc1C,.,.,/
COc1cccc(CN2C(=O)c3ccccc3Sc3ccc(C(=O)NCCc4ccc(Cl)cc4)cc32)c1,20µM,.,.
c1ccc(CN=C2NN=C(c3cc4ccccc4o3)CS2)cc1,?,.,/
